Unmarked numbers belong to inactive results. Calls of active or inactive are those of the source. The call rests on the fitted dose curve.
Target: Gonadotropin-releasing hormone receptor (Homo sapiens) (UniProt P30968)
Test: Human gonadotropin-releasing hormone receptor (GnRHR) small molecule agonists, calcium flux assay in GnRHR-HEK293 cells (AID 1920063); further: nearly all actives have a fitted effect of over 35% in size
Settings: calcium flux fluorescence, agonist mode; series mostly up to 57.6 µM; activity change: at the top concentration
Source text: National Center for Advancing Translational Sciences [NCATS]
Division of Preclinical Innovation [DPI]
U.S. Environmental Protection Agency [EPA]
National Institutes of Environmental Health Sciences [NIEHS]
National Toxicology Program [NTP]
U.S. Food and Drug Administration [FDA]
Gonadotropin-releasing hormone receptor (GnRHR) is a G-protein-coupled receptor (GPCR) and acts (through phospholipase C) to increase intracellular inositol trisphosphate and then release intracellular calcium stores. Cell-based GnRHR-Hek293 calcium influx assay is using HEK293 cells that have been genetically engineered to express the human GnRHR, which activity can be measured by calcium signaling. A compound/drug can activate (agonist) GnRHR that can be monitored by levels of intracellular calcium.
GnRHR-HEK293 cells developed by Codex Corp contain human GnRHR reporter gene, which was stably integrated into HEK 293 cells. The compound activation can be detected by fluorescence intensity via calcium flux assay. This cell line has been used to screen the Tox21 10K compound library to identify GnRHR agonists.
GnRHR-Hek293 cells were dispensed at 1500cells/4uL/well in 1536-well black wall/clear bottom plates using a multidrop dispenser. After the assay plates were incubated at a 37 C/5% CO2 incubator for 18 hours, 4 uL of Calcium Dye Solution was added to each well. The plates were incubated at 37 C for 1 hour. For agonist mode, 23 nL of compounds dissolved in DMSO, positive controls or DMSO only was transferred to the assay plate by a pin tool station. The fluorescence intensity in the plates was measured using FDSS 7000EX kinetic plate reader with a filter set of Ex/Em=480/540 for 3 min at 1 sec intervals. Each test compound was measured at 15 concentrations and in triplicates.
On the % scale 0 is the no-effect control and ±100 the full control effect.

Chain of Gonadotropin-releasing hormone receptor (Homo sapiens) (P30968 whole entry, looked up): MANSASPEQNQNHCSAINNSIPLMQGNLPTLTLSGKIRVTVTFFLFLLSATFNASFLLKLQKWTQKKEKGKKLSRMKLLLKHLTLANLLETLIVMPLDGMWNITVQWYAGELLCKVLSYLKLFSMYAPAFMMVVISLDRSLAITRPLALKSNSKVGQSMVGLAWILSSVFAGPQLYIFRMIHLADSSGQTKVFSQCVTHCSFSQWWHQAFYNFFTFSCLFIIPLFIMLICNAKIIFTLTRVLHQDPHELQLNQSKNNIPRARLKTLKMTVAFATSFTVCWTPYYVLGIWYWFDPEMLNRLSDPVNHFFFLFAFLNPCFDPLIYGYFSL

Structure (SMILES)	activity change	Potency
C=CCCC(=O)O	0.663%	
NC(=O)c1ccccc1C(N)=O	-0.813%	
CC(=O)Nc1cccc(N)c1	-1.75%	
Cc1cc(CCN2CCN(c3nsc4ccccc34)CC2)cc2c1NC(=O)CC2(C)C	7.26%	
CC(CC=O)c1ccccc1 (stereo not given)	-0.0743%	
O=C(OCCc1ccccc1)c1ccccc1	-0.0591%	
CCCCCCCCCCCCCCCBr	-0.579% [at 26.4 µM, hits give high values]	
Cc1cccc(OCCOc2cccc(C)c2)c1	-0.372%	
Cc1ccccc1N=C(N)Nc1ccccc1C	6.83%	
COC1=C(OC)C(=O)C(CCCCCCCCCCO)=C(C)C1=O	1.4% [at 26.4 µM, hits give high values]	
CCCCC=O	-0.291%	
CCCCCCCCCCCCCCCCN(C)C	-0.722% [at 5.22 µM, hits give high values]	
CC1(C)CCC[C@]2(C)[C@H]3CC(=O)O[C@]3(C)CC[C@@H]12	5.49%	
O=C(O)CCCCCCCCCC(=O)O	0.332%	
COc1cc(C(C)=O)ccc1OCCCN1CCC(c2noc3cc(F)ccc23)CC1	3.22% [at 26.4 µM, hits give high values]	
CCOC(=O)CC(C)C	-0.0051%	
O=C(NCC(O)CO)c1c(I)c(C(=O)NCC(O)CO)c(I)c(N(CCO)C(=O)CO)c1I (stereo not given)	0.0179% [at 26.4 µM, hits give high values]	
Oc1cc(Cl)cc(Cl)c1Cl	10.2%	
CC1(C)O[C@@H]2C[C@H]3[C@@H]4C[C@H](F)C5=CC(=O)C=C[C@]5(C)[C@H]4[C@@H](O)C[C@]3(C)[C@]2(C(=O)CO)O1	3.37% [at 26.4 µM, hits give high values]	
CC[N+](C)(CC)CCOC(=O)C1c2ccccc2Oc2ccccc21	-0.193% [at 26.4 µM, hits give high values]	

Structure (SMILES)	activity change	Potency
CCCCCCCCNC	-0.328%	
CC(C)(C)NC(=O)[C@@H]1C[C@@H]2CCCC[C@@H]2CN1C[C@@H](O)[C@H](Cc1ccccc1)NC(=O)[C@H](CC(N)=O)NC(=O)c1ccc2ccccc2n1	1.4%	
CN(C/C=C/c1ccccc1)Cc1cccc2ccccc12	-1.83% [at 26.4 µM, hits give high values]	
CO/N=C(/C(=O)N[C@@H]1C(=O)N2C(C(=O)O)=C(Cn3nnc(C)n3)CS[C@H]12)c1csc(N)n1	-0.0821% [at 26.4 µM, hits give high values]	
CSc1c(Cl)c(Cl)c(Cl)c(Cl)c1Cl	-0.0433%	
CCCCCCCCCCCCCCCCCCNC(=O)OC1CCN(C(=O)OC[C@H](COC(=O)N(Cc2cccc[n+]2CC)C(=O)c2ccccc2OC)OC)CC1	0.576% [at 26.4 µM, hits give high values]	
CN1CCC(=C2c3ccccc3CCc3cccnc32)CC1	-0.0596% [at 26.4 µM, hits give high values]	
C=CC(=O)OCCCCCCOC(=O)C=C		inactive
CCCC(=O)OC(C)(C)Cc1ccccc1	-0.398%	
O=C(O)[C@@H]1CSCN1	-1.38% [at 26.4 µM, hits give high values]	
O=[N+]([O-])c1cccc(S(=O)(=O)O)c1	-1.99%	
CC(Cc1ccc(O)c(O)c1)C(C)Cc1ccc(O)c(O)c1 (stereo not given)	17.1%	
Cc1nnc(SCC2=C(C(=O)O)N3C(=O)[C@@H](NC(=O)Cn4cnnn4)[C@H]3SC2)s1	0.0674% [at 26.4 µM, hits give high values]	
NNC(=O)CP(=O)(c1ccccc1)c1ccccc1	-0.255% [at 26.4 µM, hits give high values]	
Cc1cc(O)ccc1O	-1.04%	
CC(C)(C)CCCCCCOC(=O)c1ccccc1C(=O)OCCCCCCC(C)(C)C	1.6%	
Cc1c(N)c(=O)n(-c2ccccc2)n1C	0.906% [at 26.4 µM, hits give high values]	
O=C(CN1CCNCC1)NC1CCCCC1	0.434% [at 26.4 µM, hits give high values]	
Nc1ccc2cc(S(=O)(=O)O)cc(O)c2c1N=Nc1ccccc1C(F)(F)F	0.288%	
NC(=O)Nc1nc2ccccc2[nH]1	0.502%	
